From PubChem BioAssay (Tox21)
Records with an inconclusive call do not appear. Entries that show only a call come without a potency. Activity calls are given as the source filed them. Calls come from the whole dose curve; as a rule, active = well fitted inhibition curve with a large enough effect in the repeat runs; inconclusive = weak or mixed curves; inactive = flat fitted curve, though single readings scatter.

target: Voltage-gated inwardly rectifying potassium channel KCNH2 (Homo sapiens) (UniProt Q12809); test: Human Ether-a-go-go-Related Gene (hERG) channel small molecule antagonists: fluorescence cell-based qHTS assay (AID 1671200); conditions: hERG-U2OS cells, FluxOR thallium flux fluorescence; series mostly up to 76.8 µM; note: nearly all actives have a fitted effect of over 50% in size
Sequence (Q12809 whole entry, looked up): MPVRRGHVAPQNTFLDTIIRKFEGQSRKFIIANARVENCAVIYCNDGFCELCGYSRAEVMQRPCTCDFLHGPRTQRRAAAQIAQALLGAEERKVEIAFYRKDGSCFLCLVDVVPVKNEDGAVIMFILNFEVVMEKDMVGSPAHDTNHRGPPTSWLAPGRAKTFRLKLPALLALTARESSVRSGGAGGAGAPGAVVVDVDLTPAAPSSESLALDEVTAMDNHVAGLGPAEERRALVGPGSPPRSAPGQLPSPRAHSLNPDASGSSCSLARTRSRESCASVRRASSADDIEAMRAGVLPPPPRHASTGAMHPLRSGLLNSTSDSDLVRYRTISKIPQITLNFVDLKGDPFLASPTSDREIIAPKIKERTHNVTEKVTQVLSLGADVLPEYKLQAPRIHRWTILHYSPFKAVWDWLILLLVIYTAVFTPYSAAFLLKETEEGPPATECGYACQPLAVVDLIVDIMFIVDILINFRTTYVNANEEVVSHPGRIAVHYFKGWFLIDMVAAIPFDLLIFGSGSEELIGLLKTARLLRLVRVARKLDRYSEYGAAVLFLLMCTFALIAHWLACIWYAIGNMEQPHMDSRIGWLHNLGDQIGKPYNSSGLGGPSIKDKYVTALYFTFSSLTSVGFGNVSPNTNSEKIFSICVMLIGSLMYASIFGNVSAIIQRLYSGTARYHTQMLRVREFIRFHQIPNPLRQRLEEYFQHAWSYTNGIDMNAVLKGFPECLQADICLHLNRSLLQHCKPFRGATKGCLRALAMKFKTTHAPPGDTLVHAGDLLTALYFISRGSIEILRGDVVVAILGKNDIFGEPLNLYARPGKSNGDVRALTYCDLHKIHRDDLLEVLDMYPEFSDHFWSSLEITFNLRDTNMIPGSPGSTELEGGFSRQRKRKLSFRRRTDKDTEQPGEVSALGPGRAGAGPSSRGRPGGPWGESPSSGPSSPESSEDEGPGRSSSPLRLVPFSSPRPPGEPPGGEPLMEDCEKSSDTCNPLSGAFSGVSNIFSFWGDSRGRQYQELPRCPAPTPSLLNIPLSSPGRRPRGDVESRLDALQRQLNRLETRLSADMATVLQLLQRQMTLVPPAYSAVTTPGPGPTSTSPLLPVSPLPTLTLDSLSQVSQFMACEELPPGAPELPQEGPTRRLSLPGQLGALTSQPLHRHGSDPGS
Source text: National Center for Advancing Translational Sciences [NCATS]
U.S. Environmental Protection Agency [EPA]
National Institutes of Environmental Health Sciences [NIEHS]
National Toxicology Program [NTP]
U.S. Food and Drug Administration [FDA]
Mutations in the hERG channel cause Long QT (LQT) syndrome. LQT syndrome is a cardiac disorder which can cause ventricle arrhythmia and sudden death. Additionally, compounds which block the hERG channel can cause acquired LQT syndrome. Several FDA approved drugs have been removed from the market due to their hERG blocking activity. A cell-based hERG channel inhibition assay can be used to screen chemical compounds that inhibit hERG channel. This assay measures hERG channel activity using thallium ions as surrogate ions to measure potassium into the cells.
Tox21 Assay Protocol Summary:
hERG-U2OS cells were resuspended in culture medium and dispensed into 1536-well, black wall/clear-bottom plates at 1000cells/well/3uL using a Multidrop Combi dispenser (Thermo Fisher, Waltham, MA). After plates were incubated at 37 C overnight, 3 uL of Loading Buffer provided by FluxOR II Potassium Ion Channel Assay kit (Thermo, Carlsbad, CA) was added to each well. The assay plates were then incubated at room temperature in the dark for 1h. […] After the assay plates were incubated at room temperature for 10 min, 1 uL of Stimulus Buffer provided by FluxOR II Potassium Ion Channel Assay kit was added into each well and fluorescence intensity (480nm excitation/540nm emission) was continuously measured for 2 min at 1 second intervals using a Functional Drug Screening System (FDSS) 7000EX kinetic plate reader (Hamamatsu, Japan).
Potency is the fitted concentration of half-maximal effect.

| Compound | Potency |
| --- | --- |
| Cc1cccc(C)c1NC(=O)CN1CCCCCC1 | inactive |
| O=S(=O)(O)C(F)(F)F | inactive |
| CCOc1ccc(NC(N)=O)cc1 | inactive |
| Cc1ccc(C)c(N)c1 | inactive |
| O=C1CCCCCCCCCCC(=O)OCCO1 | inactive |
| CC(C)S | inactive |
| CC(C)(C)C1CCCCC1=O (stereo not given) | inactive |
| FC(F)(F)C(Cl)(Cl)Cl | inactive |
| CC(=O)N[C@@H](CC(C)C)C(=O)O | inactive |
| CN1CCN(c2c(F)cc3c(=O)c(C(=O)O)cn4c3c2SCC4)CC1 | inactive |
| CCCCCCCOC(=O)CCC | inactive |
| CC1CN(c2ccccc2)NC1=O (stereo not given) | inactive |
| CCCCNC(=S)NCCCC | inactive |
| ClC(Cl)Cl | inactive |
| Nc1ccc(Oc2ccc(N)c(N)c2)cc1 | inactive |
| Cc1c(C(=O)NCCO)[n+](=O)c2ccccc2n1[O-] | inactive |
| CCOC(=O)[C@H](CCc1ccccc1)N[C@@H](C)C(=O)N1Cc2cc(OC)c(OC)cc2C[C@H]1C(=O)O | inactive |
| CC(Oc1c(Cl)cccc1Cl)C1=NCCN1 (stereo not given) | inactive |
| COC(=O)/C=C(/C)N | inactive |
| C=CCc1cc(OC)c(O)c(C(=O)NCCO)c1 | inactive |

| Compound | Potency |
| --- | --- |
| CC(C)Nc1nc(N)nc(Cl)n1 | inactive |
| CCOc1ccc(NS(=O)(=O)c2ccc(N)cc2)nn1 | inactive |
| CCCCCCCCCCCCOCCOS(=O)(=O)O | inactive |
| C[C@]12C(=O)OC(=O)[C@H]1[C@H]1C=C[C@@H]2C1 | inactive |
| C=Cc1ccccc1 | inactive |
| CCCCC1CCC(=O)O1 (stereo not given) | inactive |
| CN(C)C(=O)NC1(c2ccccc2)CCN(CCC[C@]2(c3ccc(Cl)c(Cl)c3)CCCN(C(=O)c3ccccc3)C2)CC1 | 2.08 µM (active) |
| CC1=NN(c2cc(Cl)c(S(=O)(=O)O)cc2Cl)C(=O)C1N=Nc1ccc(S(=O)(=O)O)cc1 (stereo not given) | inactive |
| CCOC(=O)c1ccccc1O | inactive |
| COc1ccc(S(=O)(=O)Nc2nnc(CC(C)C)s2)cc1 | inactive |
| COc1cc(N)c(Cl)cc1C(=O)NC1CCN(Cc2ccccc2)CC1 | 16.9 µM (active) |
| CCCC1CCC(=O)O1 (stereo not given) | inactive |
| Nc1cccc(S(=O)(=O)O)c1 | inactive |
| OCCN1CCN(CCO)CC1 | inactive |
| CC1=C(O)C(=O)OC1C (stereo not given) | inactive |
| CCCCCCCCCC/C=C/C#N | inactive |
| CC(C)C(=O)OC/C=C/c1ccccc1 | inactive |
| OCC(CBr)(CBr)CBr | inactive |
| Cc1nc(-c2ccccn2)ncc1C(=O)Nn1cc(C)c2cc(F)ccc21 | inactive |
| CCCS(=O)c1ccc2nc(NC(=O)OC)[nH]c2c1 (stereo not given) | inactive |
